Source: PubChem BioAssay (NCI)
Compounds without any hit were thinned out: in the full panel of roughly 83,000, 20% have a hit.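 Results are percent growth after 48 hours of single-concentration exposure. 100 means growth as in untreated cells, lower positive values show inhibition; negative values down to -100 show cell death.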 Values without a mark were called inactive. Active and inactive are the calls of the source. Rule for the calls: active = growth percent below 10; inactive = the rest.

What was measured:
Experiment in all cases: NCI-60 one-dose screen, 48 h (100 = growth as untreated, 0 = no growth, -100 = all killed)
Settings in all cases: 10 µM unless noted
[1] = tested on: SK-MEL-2 melanoma
[2] = tested on: EKVX NSCLC
[3] = tested on: SN12C renal
[4] = tested on: UO-31 renal
[5] = tested on: TK-10 renal
[6] = tested on: ACHN renal
[7] = tested on: A498 renal
[8] = tested on: CCRF-CEM leukemia
[9] = tested on: MOLT-4 leukemia
[10] = tested on: CAKI-1 renal

| Structure (SMILES) | growth [1] | growth [2] | growth [3] | growth [4] | growth [5] | growth [6] | growth [7] | growth [8] | growth [9] | growth [10] |
| --- | --- | --- | --- | --- | --- | --- | --- | --- | --- | --- |
| Cc1nc(Nc2ccc(NC(=S)Nc3ccccc3)cc2)nc2nc(SCc3ccccc3)[nH]c(=O)c12 | 110% | 99.2% | 93.6% | 86% | 199% | 107% | 102% | 92.3% | 87.4% | – |
| CCOC(=O)C1=C(C)NC(SCc2nnc(-c3ccc(Cl)cc3)o2)=NC1c1ccc(Cl)cc1Cl (stereo unspecified) | 60.3% | 77.2% | 65.4% | 37.2% | 79.4% | 57.7% | 77.7% | 27.4% | 11.3% | – |
| Clc1ccc(-c2cn(-c3ccccc3)c(-c3ccccc3)n2)cc1 | 110% | 84.5% | 95.9% | 67.8% | 92.4% | 94.6% | 88.4% | -3.48% (active) | 7.71% (active) | – |
| O=[N+]([O-])c1ccc(-c2cc3c(Nc4ccc(Cl)c(C(F)(F)F)c4)ncnc3s2)cc1 | -4.98% (active) | 7.59% (active) | 2.43% (active) | -3.64% (active) | 9.44% (active) | 4.57% (active) | -13% (active) | 17.5% | – | – |
| Clc1ccc(-c2nc(NCCc3ccccc3)nc3c(NCCc4ccccc4)cnn23)cc1 | 79.6% | 79.5% | 80.7% | 86.7% | 60.1% | 98.7% | 71.4% | 82.6% | 89.1% | – |
| CCCCCCCCCCCCCCCCCC1=NCCN1C(=O)OCCO | 76.8% | 83.4% | 32.7% | 29.5% | -65.4% (active) | 38.4% | 89.1% | -2.98% (active) | 8.42% (active) | – |
| COc1ccccc1C(=O)NC(=S)Nc1ccc(-c2nc3ccccc3[nH]2)cc1 | 109% | 91.1% | 46% | 28.5% | 59.6% | 71.4% | – | 80.8% | 91.9% | 105% |
| Cl.Fc1c[c-]c(-c2ccccn2)c(F)c1.[Pt].c1ccc([PH+](C[PH+](c2ccccc2)c2ccccc2)c2ccccc2)cc1 | -74.6% (active) | -84.4% (active) | -70.3% (active) | -93.2% (active) | -81.4% (active) | -97.8% (active) | – | – | -38.9% (active) | -91% (active) |
| O=C(Oc1ccc[nH]c1=O)c1cc([N+](=O)[O-])cc([N+](=O)[O-])c1 | -11.5% (active) | 112% | 107% | 96.7% | 90.3% | 107% | 108% | – | 135% | – |
| CC1=CC(=O)C(C(C)C)=CC1=Nc1cc(Br)c(O)c(Br)c1 | 23.5% | 44.1% | 36.3% | 48.4% | 93.2% | 57.8% | – | -1.08% (active) | 23.8% | 51.3% |
| COc1cc(C2CC(c3ccc(Nc4nc(Nc5ccc(F)cc5)nc(Nc5ccc(Cl)cc5)n4)cc3)=NN2C(C)=O)cc(OC)c1OC (stereo unspecified) | 66% | 202% | 80.8% | 53.6% | 60.7% | 77.5% | 78.4% | 27.6% | – | – |
| O=c1[nH]nc(-c2ccc(Cl)cc2)cc1Cc1ccccc1 | 101% | 86% | 103% | 61.7% | 109% | 92.7% | 110% | 81.6% | 79.6% | – |
| C=CC(=O)N[C@@H](Cc1ccc(-c2cc(Cl)cc(Cl)c2)cc1)[C@@H](O)[C@H](O)C(=O)O | 97% | 93% | 95.7% | 84% | 99.3% | 100% | – | 105% | 93.3% | 91.6% |
| O=C(/C=C/C12c3ccccc3C(c3ccccc31)C1C(=O)NC(=O)C12)c1ccc(Cl)cc1 (stereo unspecified) | -7.61% (active) | 17.8% | -14.4% (active) | -55.2% (active) | 12.6% | -44.8% (active) | – | 11.5% | 11.1% | 33.6% |
| CCOc1ccc(-c2nc3ccc(-c4nc5ccc(N6CCN(C)CC6)cc5[nH]4)cc3[nH]2)cc1OCC | -17.5% (active) | 50.2% | 20.8% | 98.6% | 91% | 81.9% | – | 11.3% | 9.04% (active) | 40.8% |
